Drawing on PubChem BioAssay (EPA / NIEHS), this text covers AC50 and outcome for one molecule.

The nature of assay [1]: CCTE_Shafer_MEA_dev_firing_rate_mean: CCTE's Neural Network Formation Assay for Mean Firing Rate, Shafer Lab (AID 2284031).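 Further: curve fitted for loss of firing so AC50 reflects decreased mean firing rate.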 In outline:
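Spike frequency (spikes/recording length, averaged over active electrodes) was recorded on days 5, 7, 9 and 12 and collapsed to AUC; rat cortical cultures received compound continuously over 12 days of network development.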

The nature of assay [2]: CCTE_Shafer_MEA_dev_per_burst_spike_percent: CCTE's Neural Network Formation Assay for Percent of Spikes in a Burst, Shafer Lab (AID 2284032).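 Further: fitted as a decrease in burst spike percentage below DMSO baseline.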 In outline:
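Value is trapezoidal AUC over recordings on days 5, 7, 9 and 12 of the well-mean fraction of spikes falling in single-electrode bursts; rat cortical cultures exposed continuously from plating, treatment renewed DIV 5 and 9, fitted downward against DMSO.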

Assay [3] is described as follows: CCTE_Shafer_MEA_dev_active_electrodes_number: CCTE's Neural Network Formation Assay for Number of Active Electrodes, Shafer Lab (AID 2284040; active means hit-call score of the fitted dose curve at least 0.9, where 1 is the maximum;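 further: potency for loss of active electrodes versus DMSO so lower counts are hits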). In outline:
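Counts electrodes per well firing at least 5 spikes/min, recorded on days 5, 7, 9 and 12 in rat cortical cultures dosed continuously from plating (treatment refreshed DIV 5, 9). Value is the area under the curve over recordings, fitted downward relative to DMSO.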

The nature of assay [4]: CCTE_Shafer_MEA_dev_bursting_electrodes_number: CCTE's Neural Network Formation Assay for Number of Bursting Electrodes, Shafer Lab (AID 2284043; active means hit-call score of the fitted dose curve at least 0.9, where 1 is the maximum;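 further: potency is for loss of bursting electrodes relative to DMSO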). In outline:
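Counted: electrodes with burst rate ≥1 per 2 min in each well. Cells: primary rat cortex, 1.5 x 10^5/well, on 16-electrode MEA wells. Exposure: DIV 0–12, compound renewed DIV 5 and 9. Recording days 5, 7, 9, 12; AUC vs DMSO baseline.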

A short description of assay [5]: CCTE_Shafer_MEA_dev_per_burst_interspike_interval: CCTE's Neural Network Formation Assay for Burst Interspike Interval, Shafer Lab (AID 2284044).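 Further: potency for a decrease of within-burst interspike interval below DMSO level.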 In a few lines:
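Primary rat cortical neurons on 48-well MEA plates, exposed from day 0 through day 12, treatment renewed at DIV 5 and 9. Within-burst interspike interval recorded days 5, 7, 9, 12, well-averaged, summarised as AUC; negative fit versus DMSO.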

Assay [6] can be described thus: CCTE_Shafer_MEA_dev_burst_duration_mean: CCTE's Neural Network Formation Assay for Mean Burst Duration, Shafer Lab (AID 2284045). In outline: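 Network-formation assay in primary rat cortical neurons; treatment spans twelve days of development. Mean burst duration per well is integrated by trapezoidal AUC and fitted in the loss-of-signal direction against DMSO baseline.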

The nature of assay [7]: CCTE_Shafer_MEA_dev_interburst_interval_mean: CCTE's Neural Network Formation Assay for Mean Interburst Interval, Shafer Lab (AID 2284046).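 Further: well-mean interburst interval of bursting electrodes as AUC over four recording days; curve fitted for decrease in interburst interval relative to DMSO.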 In a few lines:
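Network formation assay in primary rat cortical cultures, exposed from DIV 0 to 12. Mean interburst interval per well, integrated as AUC over four recordings.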

Assay [8] in a line: CCTE_Shafer_MEA_dev_network_spike_number: CCTE's Neural Network Formation Assay for Number of Network Spikes, Shafer Lab (AID 2284048).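 Further: synchronized bursts across electrodes counted on days 5 7 9 12 and integrated as AUC; fit as a loss of signal meaning fewer network spikes than DMSO.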 In outline: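 Extracellular recordings from 16-electrode wells track network formation in rat cortical cultures under continuous treatment from plating. The endpoint is network spike number, expressed as AUC across DIV 5–12 relative to DMSO vehicle.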

Assay [9] is described as follows: CCTE_Shafer_MEA_dev_network_spike_peak: CCTE's Neural Network Formation Assay for Mean Number of Electrodes in Network Spike, Shafer Lab (AID 2284049).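 Further: fitted for loss of signal meaning fewer electrodes in network spikes than DMSO.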 In a few lines: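 Continuous 12-day exposure of rat cortical cultures, starting at plating, on MEA plates. Endpoint: electrodes participating in network-spike peaks, AUC across DIV 5–12, DMSO as negative control.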

A short description of assay [10]: CCTE_Shafer_MEA_dev_spike_duration_mean: CCTE's Neural Network Formation Assay for Mean Spike Duration, Shafer Lab (AID 2284051).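 Further: mean network spike duration pooled as area under curve over DIV 5 to 12 recordings; potency for a decrease in mean network spike duration versus DMSO.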 In outline: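 With DMSO as baseline, loss of mean network spike duration was scored from extracellular recordings of rat cortical neurons on MEA plates. Exposure spanned plating to DIV 12; the four recording days were collapsed into one AUC value.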

Assay [11] is described as follows: CCTE_Shafer_MEA_dev_per_network_spike_spike_number_mean: CCTE's Neural Network Formation Assay for Mean Number of Spikes in a Network Spike, Shafer Lab (AID 2284053). In outline: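 First, rat cortical cells (1.5 x 10^5/well) were seeded onto MEA wells; second, dosing began at plating and was refreshed on DIV 5 and 9; finally, network-spike spike counts across DIV 5–12 were summarized as AUC.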

The nature of assay [12]: CCTE_Shafer_MEA_dev_per_network_spike_spike_percent: CCTE's Neural Network Formation Assay for Percent of Spikes in a Network Spike, Shafer Lab (AID 2284054). In a few lines: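 Developing networks of rat cortical neurons are dosed at day 0 and recorded extracellularly four times up to day 12. The endpoint is the area under the curve of percent spikes in network spikes, fitted in the negative direction relative to DMSO.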

Assay [13] can be described thus: CCTE_Shafer_MEA_dev_LDH: CCTE's Lactate Dehydrogenase Assay for Cytotoxicity in the Neural Network Formation Assay, Shafer Lab (AID 2284068; active means hit-call score of the fitted dose curve at least 0.9, where 1 is the maximum;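 further: exposure for twelve days from plating with re-dosing on DIV 5 and 9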). In outline:
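Developing rat cortical networks on MEA plates are exposed to compound for 12 days from plating. LDH activity is measured spectrophotometrically, with DMSO as baseline.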

The nature of assay [14]: CCTE_Shafer_MEA_dev_AB: CCTE's Alamar Blue Assay for Cytotoxicity in the Neural Network Formation Assay, Shafer Lab (AID 2284083; active means hit-call score of the fitted dose curve at least 0.9, where 1 is the maximum;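 further: resazurin reduction fluorescence as viability of cultured neurons; twelve days of exposure from plating with re-dosing on DIV 5 and 9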). In outline:
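Cytotoxicity companion to the developmental MEA: primary rat cortical neurons, 12-day exposure starting day 0, compound refreshed DIV 5 and 9; resazurin fluorescence, fitted against DMSO vehicle.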

A short description of assay [15]: CCTE_Shafer_MEA_dev_mutual_information_norm: CCTE's Neural Network Formation Assay for Mutual Information Normalization, Shafer Lab (AID 2284091).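 Further: mutual information between electrodes summarised as area under curve across four recording days; potency is for a decrease in mutual information relative to DMSO.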 In a few lines:
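Exposure of primary rat cortical neurons began at plating and ran to DIV 12, with full media and treatment renewal after DIV 5 and 9 recordings. Mutual information AUC (DIV 5–12) was analysed for loss versus DMSO.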

Assay [16] can be described thus: CCTE_Shafer_MEA_dev_correlation_coefficient_mean: CCTE's Neural Network Formation Assay for Mean Correlation Coefficient, Shafer Lab (AID 2284093).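 Further: well mean pairwise spike train correlation integrated as AUC over recording days 5 to 12; potency fitted for loss of correlation relative to DMSO vehicle wells.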 In outline: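 Extracellular firing from rat cortical networks on 48-well MEAs, DMSO-referenced, negative fitting direction. Compound present from plating to DIV12; mean pairwise correlation per well integrated over DIV5–12 recordings by trapezoidal AUC.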

Assay [17] can be described thus: UKN2_HCS_IMR90_neural_migration: University of Konstanz (UKN) Leist Lab Neural Crest Cell Migration Assay in human induced IMR90 Pluripotent Stem Cells (UKN2) (AID 2284204). The note with it: actives raise or lower the signal. In outline:
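Using a 96-well stopper format with PLO/laminin/fibronectin coating, neural crest cells from iPSC migrate in cytokine-supplemented N2-S medium; after 24 h, chemicals are applied for a further 24 h, then cells are imaged after dye staining.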

A short description of assay [18]: IUF_NPC1b_proliferation_BrdU_72hr: Leibniz Research Institute for Environmental Medicine (IUF) 72-hour Neural Progenitor Cell Bromodeoxyuridine (BrdU) Proliferation Assay (NPC1b) (AID 2284207). In a few lines: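 Neural progenitor spheres of human fetal origin are treated for three days; BrdU added for the last 16 h is quantified by luminescence ELISA, with DMSO as baseline and EGF/FGF omission as positive control.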

A short description of assay [19]: IUF_NPC1a_proliferation_area_72hr: Leibniz Research Institute for Environmental Medicine (IUF) 72-hour Neural Progenitor Cell Proliferation Area Assay (NPC1a) (AID 2284208). In a few lines: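 Single 0.25–0.35 mm human fetal neural progenitor spheres in proliferation medium with EGF and FGF, exposed 72 h from plating without renewal at 37C, pH 7.2-7.6. Sphere area growth measured by automated phase-contrast imaging, relative to DMSO.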

Assay [20] in a line: IUF_NPC1_viability_72hr: Viability Assessment at 72 hours in the Leibniz Research Institute for Environmental Medicine (IUF) Neural Progenitor Cell Proliferation Assay (NPC1) (AID 2284209). In a few lines:
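Viability was measured by resazurin-to-resorufin fluorescence (alamar blue) after 72 h of continuous exposure without compound renewal. Each well held one hNPC sphere (gestational week 16-19 fetal cortex, 0.25-0.35 mm) cultured in EGF/FGF proliferation medium at 37C and pH 7.2-7.6.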

Assay [21] is described as follows: CCTE_Mundy_HCI_Cortical_Synap_Neur_Matur_NeuriteSpotCountPerNeuriteLength: CCTE's Synaptogenesis and Neurite Maturation Assay in rat cortical cells for Neurite Spot Count per Neurite Length, Mundy Lab (AID 2284210). In outline:
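Neurite-associated synapse density (synaptophysin puncta per unit neurite length) is measured by fluorescence high-content imaging in rat cortical cultures treated from DIV 7 and fixed at DIV 12, with DMSO as negative control.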

A short description of assay [22]: CCTE_Mundy_HCI_Cortical_Synap_Neur_Matur_BPCount: CCTE's Synaptogenesis and Neurite Maturation Assay in rat cortical cells for Branch Point Count, Mundy Lab (AID 2284211). In outline:
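HCI read-out of branch points from MAP2/synaptophysin/Hoechst immunofluorescence; rat cortical cultures, AraC DIV 5, dosing DIV 7, fixed DIV 12; fit in positive direction vs DMSO baseline.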

Assay [23] can be described thus: CCTE_Mundy_HCI_Cortical_NOG_NeuriteCount: CCTE's Neurite Outgrowth Assay in rat cortical cells for Neurite Count, Mundy Lab (AID 2284212).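 Further: cells fixed about two days after chemical exposure began.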 In outline:
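Rat cortical primary cells; compound added 2 h post-plating, 1/10 dilution of working solution. Anti-betaIII-tubulin/AF488 ICC; ArrayScan neurite count vs DMSO.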

The nature of assay [24]: CCTE_Mundy_HCI_Cortical_NOG_NeuriteLength: CCTE's Neurite Outgrowth Assay in rat cortical cells for Neurite Length, Mundy Lab (AID 2284213). In a few lines:
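First, rat primary cortical cells were plated and, 2 h later, given test chemical as a 1/10 dilution. Finally, βIII-tubulin immunostaining enabled automated imaging of neurite length.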

Results filed as inconclusive are left out. Activity calls are given as the source filed them. How the source made its calls, unless noted: active means hit-call score of the fitted dose curve at least 0.9, where 1 is the maximum; inactive means score below 0.9.

As usually defined, the AC50 is the concentration at which the activity in the assay is half-maximal. Regarding `C[C@@H]1CCO[C@H]2Cn3cc(C(=O)NCc4ccc(F)cc4F)c(=O)c(O)c3C(=O)N12`, the AC50 in assay [1] is 2.57 µM (active); in assay [2], 1.64 µM (active); in [3], 1.46 µM (active); in [4], 1.65 µM (active); in [5], 1.8 µM (active); in [7], 1.74 µM (active). For the same molecule, the AC50 in assay [8] is 1.54 µM (active); in assay [9], 1.11 µM (active); in assay [10], 0.901 µM (active); in [11], 0.983 µM (active); in assay [12], 0.691 µM (active); in [13], 1.07 µM (active). For the same molecule, the AC50 in assay [14] is 1.8 µM (active); in assay [15] it was 1.55 µM (active); in assay [16], 1.52 µM (active); in [21], 7.38 µM (active); in assay [22] it was 1.14 µM (active). For the same molecule, the call in assay [6], in assay [17], in assay [18], in assay [19], in assay [20] and in assay [23] was inactive. Besides, in [24], the molecule was called inactive.
